# Of roughly 7,900 targets only a part is listed; those with a hit were picked by preference. About 0.6% of all pairs of compound and target were hits. Unmarked numbers belong to inactive results.
# Experiments:
# Experiment in all cases: log2 fold change, soluble protein after heating vs DMSO (PISA); higher = thermal stabilisation; K562 cells, 10 uM, 30 min; active = over 0.2 and 3.5 SD of the protein, either way, in both replicates (recomputed)
# [1] = compound: CC1=C(C=C(C=C1)NC(=O)C2=CC(=CC=C2)C(C)(C)C#N)NC3=CC4=C(C=C3)N=CN(C4=O)C
# Summary of the method: (§1)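 Thermal stability values are relative to control samples and come from duplicates. They are expressed as log2 fold changes. For measurement, K562 cells (2×10^6 cells/mL) received 10 μM compound for 30 min, and aliquots were heated for 3 min over 48°C-58°C, pooled, and extracted at 4°C in PBS with 0.5% NP-40. Soluble protein, the supernatant after 21,000xg for 90 min, was quantified by TMTpro 16plex LC-MS/MS with equalised channel sums.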
# [2] = compound: CC1=C(C=C(C=C1)NC(=O)C2=CC(=CC=C2)N(C)C)NC(=O)C3=CC=C(C=C3)O
# Summary of the method: as §1
# [3] = compound: CC1=CC=C(C=C1)SC2=C3C=C(SC3=CN=C2)C(=O)N
# Summary of the method: as §1
# [4] = compound: CC1=NC(=CC=C1)C2=C(N=C(N2)C(C)(C)C)C3=CC4=NC=CN=C4C=C3
# Summary of the method: as §1
# Nexturastat A = compound: CCCCN(Cc1ccc(C(=O)NO)cc1)C(=O)Nc1ccccc1 [Nexturastat A]
# Summary of the method: as §1
# vemurafenib = compound: CCCS(=O)(=O)Nc1ccc(F)c(C(=O)c2c[nH]c3ncc(-c4ccc(Cl)cc4)cc23)c1F [vemurafenib]
# Summary of the method: as §1
# [5] = compound: CCCS(=O)(=O)Nc1ccc(F)c(C(=O)c2c[nH]c3ncc(Cl)cc23)c1F
# Summary of the method: as §1
# [6] = compound: CCCc1cc(C)[nH]c(=O)c1CNC(=O)c1cc(-c2ccnc(N3CCN(C)CC3)c2)cc2c1cnn2C(C)C
# Summary of the method: as §1
# givinostat = compound: CCN(CC)Cc1ccc2cc(COC(=O)Nc3ccc(C(=O)NO)cc3)ccc2c1 [givinostat]
# Summary of the method: as §1
# barasertib = compound: CCN(CCCOc1ccc2c(Nc3cc(CC(=O)Nc4cccc(F)c4)[nH]n3)ncnc2c1)CCOP(=O)(O)O [barasertib]
# Summary of the method: as §1
# [7] = compound: CC[C@@H]1C(=O)N(C)c2cnc(Nc3ccc(C(=O)NC4CCN(C)CC4)cc3OC)nc2N1C1CCCC1
# Summary of the method: as §1
# volasertib = compound: CC[C@@H]1C(=O)N(C)c2cnc(Nc3ccc(C(=O)N[C@H]4CC[C@H](N5CCN(CC6CC6)CC5)CC4)cc3OC)nc2N1C(C)C [volasertib]
# Summary of the method: as §1
# [8] = compound: CC[C@H](C)N1C=C(C2=C(C=C(C=C21)C3=CN=C(C=C3)N4CCNCC4)C(=O)NCC5=C(C=C(NC5=O)C)C)C
# Summary of the method: as §1
# epoxomicin = compound: CC[C@H](C)[C@@H](C(=O)N[C@@H]([C@@H](C)O)C(=O)N[C@@H](CC(C)C)C(=O)[C@]1(CO1)C)NC(=O)[C@H]([C@@H](C)CC)N(C)C(=O)C [epoxomicin]
# Summary of the method: as §1
# [9] = compound: CCn1c(C(=O)N(C2CC2)C2CC2)cc2c3c(ncn3C)c(Nc3cc(C)n(C)n3)nc21
# Summary of the method: as §1
# [10] = compound: CCn1cc(-c2ccnc3[nH]c(-c4cccc(CN(C)C)c4)cc23)c(-c2ccc(NC(=O)N(C)C)cc2)n1
# Summary of the method: as §1
# [11] = compound: CN(C)CC(=O)Nc1ccc2[nH]c(=O)c3ccccc3c2c1
# Summary of the method: as §1
# rosiglitazone = compound: CN(CCOC1=CC=C(C=C1)C[C@H]2C(=O)NC(=O)S2)C3=CC=CC=N3 (racemic) [rosiglitazone]
# Summary of the method: as §1
# [12] = compound: CN1C2=C(C3=C1C(=O)N(N=C3)CC4=CC(=CC=C4)N)SC(=C2)S(=O)C
# Summary of the method: as §1
# [13] = compound: CN1CCC(CNc2ccc3ncc(-c4cccc(OC(F)(F)F)c4)n3n2)CC1
# Summary of the method: as §1
# Sequence of UniProt Q8N684 (Q8N684 whole entry, looked up): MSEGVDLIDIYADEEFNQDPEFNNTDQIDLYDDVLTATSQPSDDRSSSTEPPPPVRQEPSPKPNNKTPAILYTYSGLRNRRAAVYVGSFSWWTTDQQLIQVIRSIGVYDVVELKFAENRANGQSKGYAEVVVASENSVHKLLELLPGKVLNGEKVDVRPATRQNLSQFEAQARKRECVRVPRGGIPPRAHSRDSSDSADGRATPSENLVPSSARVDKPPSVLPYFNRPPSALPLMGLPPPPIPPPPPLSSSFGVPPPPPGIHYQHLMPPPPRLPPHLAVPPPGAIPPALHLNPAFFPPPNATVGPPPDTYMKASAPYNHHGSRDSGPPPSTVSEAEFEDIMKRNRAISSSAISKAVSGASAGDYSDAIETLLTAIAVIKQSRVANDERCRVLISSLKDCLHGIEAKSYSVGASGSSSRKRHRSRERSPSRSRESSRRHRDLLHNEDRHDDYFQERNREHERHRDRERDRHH
# Sequence of UniProt P19397 (P19397 whole entry, looked up): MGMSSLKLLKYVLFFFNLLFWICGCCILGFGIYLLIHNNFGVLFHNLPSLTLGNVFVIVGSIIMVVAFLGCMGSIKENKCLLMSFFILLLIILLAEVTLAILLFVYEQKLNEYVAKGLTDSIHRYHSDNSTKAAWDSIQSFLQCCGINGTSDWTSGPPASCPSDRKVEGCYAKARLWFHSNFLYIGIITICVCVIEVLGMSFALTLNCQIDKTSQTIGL
# Sequence of UniProt P33240 (P33240 whole entry, looked up): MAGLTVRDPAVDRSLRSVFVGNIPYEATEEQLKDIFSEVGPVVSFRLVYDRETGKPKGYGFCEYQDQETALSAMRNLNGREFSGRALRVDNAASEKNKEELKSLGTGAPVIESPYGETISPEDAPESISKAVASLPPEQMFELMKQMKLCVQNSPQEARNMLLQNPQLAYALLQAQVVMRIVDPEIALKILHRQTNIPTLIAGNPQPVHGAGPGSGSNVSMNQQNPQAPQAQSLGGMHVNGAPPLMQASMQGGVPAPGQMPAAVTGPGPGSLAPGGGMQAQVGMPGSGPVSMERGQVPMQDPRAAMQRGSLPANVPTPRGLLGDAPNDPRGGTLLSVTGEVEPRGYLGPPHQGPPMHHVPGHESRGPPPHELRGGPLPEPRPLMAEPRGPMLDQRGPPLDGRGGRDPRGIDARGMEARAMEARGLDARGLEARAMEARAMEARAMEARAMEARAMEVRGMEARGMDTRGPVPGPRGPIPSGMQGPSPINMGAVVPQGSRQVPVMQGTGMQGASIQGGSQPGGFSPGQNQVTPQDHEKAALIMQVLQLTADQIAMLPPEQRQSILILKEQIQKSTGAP
# Sequence of UniProt P35790 (P35790 whole entry, looked up): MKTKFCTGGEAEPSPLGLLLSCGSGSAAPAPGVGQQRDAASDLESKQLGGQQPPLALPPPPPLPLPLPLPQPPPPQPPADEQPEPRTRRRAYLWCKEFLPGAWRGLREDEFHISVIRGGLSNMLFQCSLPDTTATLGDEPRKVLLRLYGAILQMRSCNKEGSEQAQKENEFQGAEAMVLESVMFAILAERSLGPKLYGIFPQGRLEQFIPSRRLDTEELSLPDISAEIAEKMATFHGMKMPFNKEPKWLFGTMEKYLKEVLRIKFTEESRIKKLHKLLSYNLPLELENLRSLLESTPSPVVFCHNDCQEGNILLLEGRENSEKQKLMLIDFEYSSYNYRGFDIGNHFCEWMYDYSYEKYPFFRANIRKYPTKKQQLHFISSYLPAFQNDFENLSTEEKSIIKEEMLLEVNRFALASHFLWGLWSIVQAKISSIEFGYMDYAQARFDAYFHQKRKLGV
# Sequence of UniProt P09497 (P09497 whole entry, looked up): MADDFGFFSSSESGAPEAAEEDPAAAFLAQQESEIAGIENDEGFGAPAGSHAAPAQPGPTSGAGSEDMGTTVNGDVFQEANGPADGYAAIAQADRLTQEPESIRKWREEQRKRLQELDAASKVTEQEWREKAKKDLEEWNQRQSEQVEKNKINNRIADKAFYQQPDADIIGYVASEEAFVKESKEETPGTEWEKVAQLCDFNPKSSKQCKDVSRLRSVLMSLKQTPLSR
# Sequence of UniProt Q5JTJ3 (Q5JTJ3 whole entry, looked up): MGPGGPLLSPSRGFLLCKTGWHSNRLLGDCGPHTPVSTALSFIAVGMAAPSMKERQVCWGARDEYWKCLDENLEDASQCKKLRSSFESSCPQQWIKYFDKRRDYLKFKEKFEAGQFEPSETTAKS
# Sequence of UniProt Q16630 (Q16630 whole entry, looked up): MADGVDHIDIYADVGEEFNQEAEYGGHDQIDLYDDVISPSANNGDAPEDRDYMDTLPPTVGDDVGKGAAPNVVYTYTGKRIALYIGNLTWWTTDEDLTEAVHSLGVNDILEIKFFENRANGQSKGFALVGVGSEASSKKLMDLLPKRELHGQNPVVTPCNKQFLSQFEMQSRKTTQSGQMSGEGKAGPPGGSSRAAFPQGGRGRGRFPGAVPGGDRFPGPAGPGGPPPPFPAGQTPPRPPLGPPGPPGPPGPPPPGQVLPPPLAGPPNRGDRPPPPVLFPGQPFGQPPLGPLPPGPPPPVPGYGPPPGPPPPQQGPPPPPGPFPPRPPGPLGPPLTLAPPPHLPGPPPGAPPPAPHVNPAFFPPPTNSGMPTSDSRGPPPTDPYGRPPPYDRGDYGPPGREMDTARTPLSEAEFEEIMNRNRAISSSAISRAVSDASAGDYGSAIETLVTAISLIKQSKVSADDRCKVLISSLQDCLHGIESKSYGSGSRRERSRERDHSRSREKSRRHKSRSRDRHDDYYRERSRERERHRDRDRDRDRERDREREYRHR
# Sequence of UniProt P08174 (P08174 whole entry, looked up): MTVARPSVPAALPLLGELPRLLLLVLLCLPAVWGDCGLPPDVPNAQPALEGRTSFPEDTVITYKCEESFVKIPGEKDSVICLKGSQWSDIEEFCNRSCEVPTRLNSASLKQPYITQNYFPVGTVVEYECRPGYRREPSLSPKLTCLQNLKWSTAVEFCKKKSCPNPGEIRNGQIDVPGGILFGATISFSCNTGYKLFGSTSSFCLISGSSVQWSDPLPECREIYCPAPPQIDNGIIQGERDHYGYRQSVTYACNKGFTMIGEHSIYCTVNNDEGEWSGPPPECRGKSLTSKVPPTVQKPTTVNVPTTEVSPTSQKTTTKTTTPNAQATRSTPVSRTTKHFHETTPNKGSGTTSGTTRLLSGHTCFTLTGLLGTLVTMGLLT
Target,log2 fold change [1],log2 fold change [2],log2 fold change [3],log2 fold change [4],log2 fold change (Nexturastat A),log2 fold change (vemurafenib),log2 fold change [5],log2 fold change [6],log2 fold change (givinostat),log2 fold change (barasertib),log2 fold change [7],log2 fold change (volasertib),log2 fold change [8],log2 fold change (epoxomicin),log2 fold change [9],log2 fold change [10],log2 fold change [11],log2 fold change (rosiglitazone),log2 fold change [12],log2 fold change [13]
CLTB (UniProt P09497),-0.003,-0.025,-0.007,0.037,-0.039,-0.009,-0.012,-0.036,0.047,-0.023,0.099,0.134,-0.102,0.032,0.001,-0.006,-0.024,-0.013,-0.064,0.106
COA6 isoform 2 (UniProt Q5JTJ3),-0.054,-0.012,0.767 (active),0.036,0.007,-0.041,-0.009,-0.089,-0.02,-0.042,0.045,0.04,-0.004,0.079,-0.069,0.045,-0.023,-0.055,-0.16,0.022
CD55 isoform 7 (UniProt P08174),0.037,-0.006,0.021,0.049,0.072,-0.031,-0.053,0.088,0,-0.057,0.172,0.096,-0.031,0.086,0.02,-0.006,-0.042,-0.078,-0.005,0.228 (active)
CPSF7 isoform 3 (UniProt Q8N684),0.015,0.001,0.014,0.012,-0.003,0.018,0.007,-0.016,0.01,-0.044,0.077,0.039,0.053,-0.042,0.004,-0.015,-0.014,-0.029,-0.001,0.006
CSTF2 (UniProt P33240),-0.081,0,0.002,-0.05,0.026,0.016,-0.053,0.004,-0.014,-0.042,0.06,0.233 (active),-0.024,-0.077,0.011,0.041,-0.048,0.01,-0.085,-0.004
CPSF6 isoform 2 (UniProt Q16630),0.054,0.02,-0.027,0.02,-0.042,0.001,-0.069,0.035,0.048,-0.042,0.016,0.02,0.016,-0.014,-0.037,-0.036,-0.062,0.008,0.004,-0.014
CHKA (UniProt P35790),-0.011,-0.048,-0.125,0.033,0.036,-0.017,0.019,-0.164,0.334 (active),0.05,0.22,0.161,-0.077,0.127,-0.001,0.203,0.043,0.044,-0.082,0.187
CD53 (UniProt P19397),-0.062,-0.099,-0.13,-0.095,-0.006,-0.035,-0.182,-0.092,-0.006,-0.102,0.183,-0.103,-0.049,-0.02,0.004,-0.092,-0.007,0.074,-0.051,-0.06

# Reference: the supplement of paper PMC10849652
